MCF10A rereplic: DNA re-replication induction in MCF 10a cells; MCF 10A DNA re-replication, Hoechst nuclear intensity, 48 h; 350,000 compounds, 2.9% hits; Potency, µM (top dose mostly 46.1 µM), hits mostly activators; note: nearly all actives have a fitted effect of over 50% in size
KB-3-1 cytotox: KB-3-1 parental cell cytotoxicity; KB-3-1 viability, CellTiter-Glo ATP luminescence, 72 h; Potency, µM (highest dose often 46.1 µM), most hits filed as cytotoxic; 400,000 compounds, 1.4% hits; note: nearly all actives have a fitted effect of over 60% in size
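Cytotoxicity in the drug-sensitive parental line KB-3-1 was scored as loss of CellTiter-Glo luminescence following 72 h incubation with compound. Values come from curve fitting of normalized concentration-response data.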
SW480 rereplic: inducers of DNA re-replication in SW480 colon cancer cells; 340,000 compounds, 1.8% hits; SW480 DNA re-replication, Hoechst DNA content imaging, 48 h; AID 624297; Potency, µM (doses to about 46.1 µM), actives largely listed as activators; note: nearly all actives have a fitted effect of over 55% in size
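Per well, 250 cells were exposed to pinned compound for 48 hr. Nuclear DNA was visualised with Hoechst (40 min, 37 C) and total object intensity recorded by fluorescence scanning.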
PTAP TSG101 blk: blocks PTAP/TSG101 interaction to inhibit HIV-1 budding; AID 493005; Fluorescence polarization, FITC-PTAP peptide / Tsg101 binding; 340,000 tested, under 10 active; Q99816; Potency, µM (doses to about 115 µM), actives largely listed as inhibitors; active = well fitted inhibition curve with a large enough effect in the main read-out, with a control signal flat, not every such curve was filed as active; inconclusive = small, poorly fitted or top-dose-only effect, or effect the other way, or a change in a side signal; inactive = no such curve, though single readings can be large or run the other way
Target sequence (Q99816 whole entry, looked up): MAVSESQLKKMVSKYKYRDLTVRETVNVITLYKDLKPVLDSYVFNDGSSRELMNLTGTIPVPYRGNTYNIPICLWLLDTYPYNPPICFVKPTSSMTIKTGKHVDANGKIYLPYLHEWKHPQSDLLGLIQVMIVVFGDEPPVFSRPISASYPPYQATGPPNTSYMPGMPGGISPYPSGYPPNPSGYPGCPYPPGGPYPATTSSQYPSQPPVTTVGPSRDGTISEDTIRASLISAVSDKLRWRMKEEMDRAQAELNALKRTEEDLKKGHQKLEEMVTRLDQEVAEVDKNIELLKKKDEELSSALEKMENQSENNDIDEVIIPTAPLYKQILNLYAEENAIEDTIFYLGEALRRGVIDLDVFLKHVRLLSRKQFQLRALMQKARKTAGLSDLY
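Fluorescence polarization binding of Tsg101 binding domain (10 uM final) to FITC-labeled PTAP peptide (50 nM final) in HEPES pH 7.5 buffer with NaCl, Tween 20, EDTA, TCEP. Compounds added before peptide; binding 20 min at RT.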
KB-V1 cytotox: kills drug-selected multidrug resistant KB-V1 cells; KB-V1 MDR cells viability, CellTiter-Glo, 72 h; Potency, µM (series often up to 46.1 µM), hits mostly cytotoxic; 400,000 compounds, 3.4% hits; note: nearly all actives have a fitted effect of over 60% in size
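KB-V1 cells (P-gp-expressing MDR subline of KB-3-1) in phenol-red-free DMEM with 10% FBS were exposed to library compounds over a concentration series for 72 h at 37 degrees C. Viability read by CellTiter-Glo luminescence; concentration-effect curves fitted after normalization.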
PINK1 modulator: changes PINK1 expression; PINK1 immunofluorescence, high-content cytometry, 24 h; Potency, µM (titrated, usually from 76.6 µM), most hits filed as activators; 410,000 compounds, 0.2% hits; AID 624263; active = well fitted activation curve with a large enough effect; inconclusive = small, poorly fitted or top-dose-only effect; cell line not stated here; note: nearly all actives have a fitted effect of over 65% in size
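A stable cell line was treated with compounds at 5 concentrations for 24 hours, with CCCP as control. PINK1 levels and mitochondrial localization were measured by immunofluorescence with mitochondrial, cell and nuclear markers after fixation, read by laser-scanning cytometry.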
Hits are given with their value; n = inactive; u = inconclusive; x = not tested or not shown. Rows were chosen to be rich in hits. Some 6.8% of all compounds tested hit in one or more screens of this group. Unless noted, calls come from the whole dose curve; as a rule, active = well fitted curve in the direction sought with a large enough effect; inconclusive = small, poorly fitted or top-dose-only effect, or another doubt; inactive = no such curve, though single readings can be large; an effect the other way counts as inactive or inconclusive.

SMILES	MCF10A rereplic	KB-3-1 cytotox	SW480 rereplic	PTAP TSG101 blk	KB-V1 cytotox	PINK1 modulator
CCc1ccc(NC(=O)Cn2c(=O)n(CCCCC(=O)NCc3ccccc3Cl)c(=O)c3ccccc32)cc1	x	n	x	x	n	n
Cc1ccc(OCC(=O)N2CCc3ccccc32)c([N+](=O)[O-])n1	n	23µM	n	n	n	n
O=Cc1ccc(N2CCOCC2)cc1	x	n	x	x	n	x
Cc1ccc(-c2noc(CSc3nnc(Cc4ccccc4)n3-c3ccc(Cl)cc3)n2)cc1	u	u	u	n	18µM	n
O=C(COc1ccc(F)cc1)Nc1nc(-c2ccccn2)cs1	n	u	u	n	5.8µM	n
CCOCCCN(CCC#N)S(=O)(=O)c1ccc(S(=O)(=O)N2CCCC2)cc1	n	n	n	n	26µM	n
COc1ccc(C(=O)CCC(=O)Nc2cccc(C(C)=O)c2)cc1	x	n	x	x	n	n
O=C1Cc2c([nH]c3ccc([N+](=O)[O-])cc23)-c2ccccc2N1	u	0.82µM	u	n	u	n
COC(=O)N1CCC2(CCN(C(=O)Nc3cccc(C#N)c3)CC2)CC1	x	x	x	x	x	n
COc1ccc(Nc2sc(C(=O)c3ccc(Cl)cc3)c(N)c2C(=O)Nc2ccccc2OC)cc1	n	u	n	n	u	16µM
O=C(Cn1nc2ccccc2n1)N1CCOc2ccc(CN3CCc4sccc4C3)cc2C1	x	x	x	x	x	n
CCOC(=O)c1cnn(CCOC(=O)c2ccc(OC)cc2)c1NC(=O)c1ccc(OC)cc1	n	n	n	n	u	n
O=C(NCC1CCCO1)C(c1cccs1)N(Cc1ccccc1Cl)C(=O)c1ccc(-c2ccccc2)[nH]1 (stereo unspecified)	u	n	u	n	4.1µM	n
CCOc1ccc2nc(N3CCN(C(=O)c4ccco4)CC3)sc2c1	x	x	x	x	x	n
Cc1cnc(C(=O)OCC(=O)NCc2ccc3c(c2)OCO3)cn1	n	n	n	n	n	n
CC1(C)N=C(SCC(=O)Nc2ccc(Cl)cc2)C(c2ccc(Cl)cc2)=N1	18.4µM	u	u	n	u	n
O=C(Cn1ccc2cc(S(=O)(=O)N3CCCCCC3)ccc21)NCc1cccc(Cl)c1	x	x	x	x	x	n
CC(C)CC(=O)Nc1nc2ccc(S(=O)(=O)N3CCOCC3)cc2s1	u	u	18µM	n	u	n
CCN(CC(O)Cn1c2ccccc2c2ccccc21)S(=O)(=O)c1ccc(F)cc1 (stereo unspecified)	n	u	u	n	11.6µM	n
COC(=O)/C(=C\Nc1ccc(OC)cc1)NC(=O)c1ccc(Cl)cc1Cl	n	u	n	n	n	n
Cc1cccc(N2CCN(C(=O)c3sc4nc5n(c(=O)c4c3C)CCC5)CC2C)c1 (stereo unspecified)	x	n	x	x	n	n
CC(=O)C1=C(C)NC(SCC(N)=O)=C(C#N)C1CC(C)C (stereo unspecified)	n	n	n	n	n	n
O=C(NC1CCCCC1)C(c1ccncc1)n1c(=O)c(-c2cc3ccccc3[nH]2)nc2ccccc21 (stereo unspecified)	x	20.6µM	x	x	16.4µM	x
O=C(Oc1ccc(N(Cc2cccs2)C2=NS(=O)(=O)c3ccccc32)cc1)c1ccccc1	n	n	n	n	16µM	n
COC(=O)c1ccc(OCC2c3cc(OC)c(OC)cc3CCN2C(=O)c2cccc(C)c2)cc1 (stereo unspecified)	x	n	x	x	n	n
SMILES	MCF10A rereplic	KB-3-1 cytotox	SW480 rereplic	PTAP TSG101 blk	KB-V1 cytotox	PINK1 modulator
CCOC(=O)Cc1csc(NC(=O)CSc2nnc(-c3ccc(NS(=O)(=O)CC)cc3)o2)n1	n	n	n	x	n	n
Cc1ccc(Cn2ccc(NC(=O)c3cc(-c4ccc(Cl)cc4)on3)n2)cc1	n	n	n	n	n	n
COc1ccc(-c2cc(C(=O)OCC(=O)N3CCCC3)c3ccccc3n2)cc1	n	n	n	n	u	n
Nc1ccc2c(c1)C(=O)Cc1ccccc1S2	n	n	n	n	n	n
CCOc1ccc(NC2SC(=O)N(Cc3ccccc3)C2=O)cc1 (stereo unspecified)	x	x	x	x	x	n
CCN(CC)CCSc1c(C(C)C)cnc2c1c(=O)n(C)c(=O)n2C	x	x	x	x	x	n
S=C(c1cn(CCOc2cccc3ccccc23)c2ccccc12)N1CCCC1	u	18µM	u	n	u	28µM
COC(=O)c1c(NC(=O)c2ccc(C)c(S(=O)(=O)Nc3ccccc3C)c2)sc2c1CCCC2	u	n	n	n	23.1µM	n
